86 molecules from PubChem BioAssay AID540267 (National Center for Advancing Translational Sciences (NCATS), 2011) can be followed below.

About 530 (0.16%) of roughly 340,000 compounds were called active. Inconclusive results (about 2%) are left out. The full list was thinned out, with actives kept by preference. A number with no mark means an inactive call. Rule as the data show it: active = activity change below about -80%; inconclusive = between about -30% and that limit; inactive = weaker than that.
% is scaled to controls: 0 for no effect and ±100 for the full control effect.

The nature of the assay: Small Molecules that selectively kill Giardia lamblia: qHTS.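 Also: parasites exposed to compound for two days anaerobically before the ATP read.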 Particulars: Giardia lamblia trophozoite viability; at 7.66 µM; stronger effect = lower value. The text has this:
Giardia lamblia is a human pathogen afflicting impoverished nations, and the most common cause of outbreaks of diarrhea in the United States. Giardia has been classified by the CDC as a category B bioterrorism organism. The favored anti giardiasis drugs in the US are metronidazole or tinidazole, compounds that have undesirable side effects. Moreover, increasing resistance to drug regimes and recurrence are a concern. It is thus clear that alternative drug treatments are needed.
In a collaboration between the University of Maryland, College Park and the NIH Chemical Genomics Center, a bioluminescence Giardia viability assay based on the trophozoites' ATP content was developed. This assay is suitable for high throughput screening, and miniaturized the assay for compound screening in 1536-well plates. The goal of the project is to screen the Molecular Libraries Small Molecule Repository (MLSMR) for compounds that selectively kill Giardia trophozoites.
NIH Chemical Genomics Center [NCGC]
NIH Molecular Libraries Probe Centers Network [MLPCN]
Assay Submitter (PI): Osnat Herzberg, University of Maryland, College Park, MD.
1. Dispense 2 ul/well media
2. Dispense 23 nl/well compounds
3. Dispense 4 ul/well Giardia trophozoites at a concentration of 100 cells/well
4. Incubate 48 hrs at 37 deg C anaerobically
5. Dispense 4 ul/well ATPLite 1-Step Luminescence assay kit
6. Incubate 15-30 min at room temperature
7. Read luminescence signal on ViewLux plate reader
A general note: qHTS replaces the single test concentration by a dilution series.
As for `Cc1cc(C(=O)N/N=C/c2cc([N+](=O)[O-])cc(C)c2O)n[nH]1`, the activity change was -15.8%.

On to `COc1ccc(-c2nc3c(c(SCC(=O)Nc4ccc(C(=O)O)cc4)n2)Cc2ccccc2O3)cc1`, for which the activity change is 9.92%.

In the case of `CN(c1ccccc1)S(=O)(=O)c1cccc(NC(=O)Cc2c(F)cccc2Cl)c1`, the activity change was 6.09%.

Consider `NC(CSC1(c2ccccc2)c2ccccc2-c2ccccc21)C(=O)O` (stereo unspecified), for which the activity change is -0.132%.

With `Oc1ccc(Cl)cc1C1C=C(c2ccc3c(c2)OCO3)NC(c2c(F)cccc2Cl)N1` (stereo unspecified), the activity change is -23.4%.

With `CCC1(C)Cc2c(sc3[nH]c(=S)n(Cc4ccccc4)c(=O)c23)CO1` (stereo unspecified), the activity change was -14.6%.

Consider `O=S(=O)(c1cccc(C(F)(F)F)c1)N1CCN(c2nc(-c3cccs3)nc3ccccc23)CC1`, for which the activity change was 27.4%.

Turning to `Cc1cc(C)cc(OCC(=O)Nc2cc(NC(=O)COc3cc(C)cc(C)c3)cc(C(=O)O)c2)c1`, the activity change was -12.2%.

In the case of `c1ccc(-c2ccc(OCCN3CCOCC3)cc2)cc1`, the activity change was 19.5%.

Consider `NS(=O)(=O)c1ccc(NC(=O)CSc2nnc3c(n2)[nH]c2ccccc23)cc1`, for which the activity change is -21.1%.

For `CCCN1CCC(=O)N(C(CSc2ccc(OC)cc2)Cc2ccccc2)CC1` (stereo unspecified), the activity change is -25.3%.

In the case of `Cc1noc(C)c1NC(=O)Nc1ccc2c(c1)C(=O)N([C@H](C)CO)C[C@H](C)[C@@H](CN(C)C(=O)Nc1ccc(C(F)(F)F)cc1)O2`, the activity change was 41.7%.

Regarding `COc1ccc(CCn2c3c(c(=O)[nH]c2=S)CN(C(C)C)CN3)cc1OC`, the activity change is -2.67%.

As to `Cc1ccc(SCC(CC(C)C)N2CCN(CCc3ccccc3)CCC2=O)cc1` (stereo unspecified), the activity change was -1.92%.

`CCCN1CCC(=O)N(C(CSc2ccc(C)cc2)Cc2ccccc2)CC1` (stereo unspecified): the activity change was 13%.

As to `CCOc1ccc(NC(=O)CSc2nnc3c(n2)[nH]c2ccc(S(=O)(=O)N4CCOCC4)cc23)cc1`, the activity change was -27.7%.

For the molecule `CNN/C(N=Cc1ccc([N+](=O)[O-])s1)=N\S(=O)(=O)c1cc(C)c(Cl)cc1SCc1ccccc1`, the activity change was -85.8% (active).

Turning to `Cn1c(-c2ccco2)nc2cc3ccccc3cc21`, the activity change was -82.6% (active).

For `O=[N+]([O-])c1ncc(Br)cc1Nc1ccccc1`, the activity change was -90.1% (active).

For `COc1cc2c(cc1OC)C(/C=C/c1ccco1)=NCC2`, the activity change was -3.82%.

Turning to `COc1ccc2nc(N3CCN(C(=O)c4ccc([N+](=O)[O-])o4)CC3)sc2c1`, the activity change was -98.8% (active).

Turning to `Cn1c(SCC(=O)Nc2ccc(Br)cc2F)nnc1-c1ccco1`, the activity change was -12.3%.

For `COC(=O)C1=C(C)N(C)C(=O)NC1c1ccc([N+](=O)[O-])o1` (stereo unspecified), the activity change was -87.4% (active).

For the molecule `CC/C(=C(/c1ccccc1)c1ccc(OCC[N+](C)(C)C)cc1)c1ccccc1`, the activity change is 8.29%.

For the molecule `C[C@H](NC(=O)C1CCN(S(=O)(=O)c2ccccc2)CC1)C(=O)NCc1ccccc1`, the activity change was 10.6%.

In the case of `OC[C@@H]1O[C@H](n2cnc3c(SCc4ccccc4)ncnc32)[C@H](O)[C@H]1O`, the activity change is 7.24%.

Consider `O=C(NNC(=O)c1ccccc1[N+](=O)[O-])Nc1ccccc1C(F)(F)F`, for which the activity change was -21.9%.

As to `C=CCOc1ccc(/C=C/C(=O)OCC(=O)NC(C)c2ccc(F)cc2)cc1` (stereo unspecified), the activity change was -21.6%.

On to `O=C1C[C@@H](c2ccc3ccccc3c2)N1S(=O)(=O)c1ccccc1[N+](=O)[O-]`, for which the activity change is 0.869%.

`CCOc1ccc(S(=O)(=O)N2CCN=C2Cc2ccccc2)cc1C`: the activity change is -28.6%.

`C=CCn1c(CCNC(=O)c2ccccc2F)nnc1SCC(=O)Nc1ccc(OC)cc1`: the activity change is 1.96%.

As for `CCOC(=O)C1CCCN(C(=O)COc2ccc(N(C)S(=O)(=O)c3ccc(C)cc3)cc2)C1` (stereo unspecified), the activity change is -1.39%.

Take `CC(=O)c1cccc(NC(=O)C2COc3ccccc3O2)c1` (stereo unspecified): the activity change was 3.94%.

As for `COc1ccc(-n2cnc3cc(NCc4ccco4)ccc32)cc1`, the activity change was -16.4%.

On to `CC1(C)CCc2cc(S(=O)(=O)N3CCN(c4nc(-c5cccs5)nc5ccccc45)CC3)ccc2O1`, for which the activity change was -0.147%.

As to `OCCNc1ncnc2oc(-c3ccco3)c(-c3ccco3)c12`, the activity change was -2.77%.

Turning to `COc1cccc(/C=N\Nc2nncc(-c3ccccc3)n2)c1`, the activity change is 5.7%.

In the case of `O=C(NCCCN1CCOCC1)c1cn(-c2ccccc2)nc1-c1ccc(F)cc1`, the activity change was -14.8%.

`CC(C)C(NC(=O)C1CCC(C(C)(C)C)CC1)C(=O)NCCCN1CCCCC1` (stereo unspecified): the activity change was -2.26%.

For `COc1ccc2c(c1)CC[C@@H]1[C@@H]2CC[C@]2(C)C(=O)CC[C@@H]12`, the activity change is 2.55%.

Turning to `COc1ccc(C2Nc3ccc(NC(=O)COC(C)=O)cc3C(=O)N2Cc2ccccc2)cc1COc1ccc(NC(C)=O)cc1` (stereo unspecified), the activity change is 26.7%.

Take `COc1ccccc1Nc1cc(C(=O)NCCCN(C)C2CCCCC2)c2ccccc2n1`: the activity change is -11.5%.

`CCOc1cc2[nH]c(=O)n(CCC(=O)NCc3ccc(OC)cc3)c(=O)c2cc1OCC`: the activity change was -9.64%.

In the case of `CN(C)S(=O)(=O)c1cc(C(=O)Nc2ccn(C)n2)c(Cl)cc1Cl`, the activity change is 4.66%.

On to `Cc1cccc(/C=N/NC(=O)CNc2cccc3ccccc23)n1`, for which the activity change was -9.25%.

As for `O=[N+]([O-])c1ccccc1Nc1ccc(O)cc1`, the activity change was -6.38%.

For the molecule `COc1ccc(S(=O)(=O)N2CCC(C(=O)OCC(=O)c3ccccc3)CC2)cc1[N+](=O)[O-]`, the activity change was -0.271%.

Consider `COc1ccc(S(=O)(=O)N2CCN(CC(=O)N3c4ccccc4CC3C)CC2)cc1OC` (stereo unspecified), for which the activity change is -6.14%.

With `C=C1CCN(Cc2ccc(OC)cc2)S(=O)(=O)c2ccccc21`, the activity change was 23.9%.

Turning to `CN(C)Cc1cn(-c2ccccc2)nc1-c1ccccc1`, the activity change is 2.86%.

For `CCc1ccc(OCCCn2c(CCCNC(=O)C3CCCCC3)nc3ccccc32)cc1`, the activity change was -7.56%.

As for `CCN(CC)S(=O)(=O)c1ccc(N2CCCC2)c(NC(=O)c2ccc([N+](=O)[O-])o2)c1`, the activity change was -96.4% (active).

For the molecule `CCN(CC)S(=O)(=O)c1ccc(N2CCOCC2)c(NC(=O)c2ccc(=O)n(C)n2)c1`, the activity change is -7.96%.

Turning to `Cc1nc(-c2ccccc2)cn2c1nc1ccccc12`, the activity change is 7.53%.

`COc1cc(OC)c2c(C)cc(=O)oc2c1C(CCN1CCCCC1)c1ccc(N(C)C)cc1` (stereo unspecified): the activity change was 8.97%.

Take `CC(Nc1nc(N2CCCC2)nc2ccccc12)c1ccccc1` (stereo unspecified): the activity change was 3.32%.

In the case of `NCCCNC(=S)NCCCN(Cc1ccc(Cl)cc1)c1ccc(Br)cn1`, the activity change was -3.06%.

On to `CC1CC(C)(C)CC2(C1)NC(=O)N(CC(=O)Nc1nccs1)C2=O` (stereo unspecified), for which the activity change is 7.14%.

As for `COc1ccc(Br)cc1C1C2C=CCC(C)C2C(=O)N1Cc1ccccc1` (stereo unspecified), the activity change was 20%.

Consider `CN(C(=O)c1cc2c(=O)n3ccccc3nc2s1)C1CCCCC1`, for which the activity change was 9.98%.

`c1ccc(-n2ncc(-c3nn[nH]n3)n2)cc1`: the activity change is -10.6%.

Turning to `N/C(=N\OC(=O)Cc1ccccc1[N+](=O)[O-])c1ccc(Br)cc1`, the activity change was -8.48%.

Consider `O=C(COc1ccccc1[N+](=O)[O-])N/N=C/c1ccc[nH]1`, for which the activity change was 5.97%.

Turning to `C/[N+]([O-])=C\c1ccc([N+](=O)[O-])o1`, the activity change was -92.7% (active).

Regarding `CS(=O)(=O)N(Cc1ccc(Cl)cc1)c1ccc(C(=O)NCCSCc2ccco2)cc1`, the activity change was 4.68%.

With `Cc1ccc(S(=O)(=O)N2CCN(C(=O)CSc3cc(C)ccc3C)CC2)c(C)c1`, the activity change was -9.03%.

For the molecule `C/C(CC(=O)Nc1ccc(C)cc1C)=N\NC(=O)C(C)C`, the activity change was -14.4%.

With `COC(=O)C1=C(C(=O)c2ccc(C)cc2)C(c2ccccc2)n2nnnc2N1` (stereo unspecified), the activity change was 2.03%.

For the molecule `Cc1ccc(S(=O)(=O)N2CCN(c3nc(-n4cnc5ccccc54)nc4ccccc34)CC2)cc1`, the activity change was 11.1%.

For the molecule `O=C(O)C1CCC(CNS(=O)(=O)c2ccc(Br)cc2)CC1` (stereo unspecified), the activity change is 18.6%.

Take `COc1cc(SC)ccc1C(=O)N(Cc1ccccc1)c1ccccc1`: the activity change was -27.1%.

Turning to `CC(C)=CCN1CCN(CCCc2ccccc2)CC1CCO` (stereo unspecified), the activity change is 23.8%.

Take `COc1cccc(C(=O)c2sc3nc(-c4ccccc4)cc(C(F)(F)F)c3c2N)c1`: the activity change was 4.39%.

Consider `O=C(Cc1ccccc1)Nc1c(C(=O)N2CCCCCC2)cnn1-c1ccccc1`, for which the activity change was 7.39%.

For the molecule `Cc1ccc2ccc3c(c2n1)NS(=O)(=O)c1ccccc1-3`, the activity change is -5.37%.

As for `CC(=O)Nc1ccc(S(=O)(=O)N2N=NC3C2C2CC4C3(CN(C(=O)OC(C)(C)C)S4(=O)=O)O2)cc1` (stereo unspecified), the activity change is -7.9%.

Regarding `O=C(ON=C1CCN(S(=O)(=O)c2ccccc2)CC1)c1ccc(Cl)cc1`, the activity change was -18%.

Regarding `COc1ccc(-c2nc(=N)sn2-c2ccccc2)cc1`, the activity change is 5%.

As for `C=CCNC(=O)c1ccc2nc(-c3ccco3)c(-c3ccco3)nc2c1`, the activity change is -26.3%.

As for `COc1ccc(CN2CCc3nc(Nc4ccccc4)ncc3C2)c(OC)c1OC`, the activity change was -13.9%.

`CC1(C(=O)NCCc2c[nH]c3ccccc23)C=CC2(CCCCC2)N1C(=O)c1ccccc1` (stereo unspecified): the activity change is 17.9%.

In the case of `COc1ccc(CN2CCC(=O)c3ccccc3S2(=O)=O)cc1`, the activity change was -21.5%.

On to `O=C(NCCc1ccco1)c1ccc(OCc2cn3ccccc3n2)cc1`, for which the activity change was -6.02%.

As to `COC(=O)CSc1nnc(NC(=O)CCc2ccccc2)s1`, the activity change was -28.2%.

Take `O=[N+]([O-])c1cccc(/C=N/Nc2ncc(Br)cn2)c1`: the activity change is 23.3%.

For the molecule `CCC(=O)c1ccc(OCC(=O)N(CC)CC2COc3ccccc3O2)cc1` (stereo unspecified), the activity change was 5.76%.
